Measured values reported in PubChem BioAssay.

The compounds below were run against Epidermal growth factor receptor (Homo sapiens) (UniProt P00533) (assay: compounds binding epidermal growth factor receptor – biochemical, small-molecule microarray, 635 nm fluorescence, primary screen (AID 1104;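 also: score merges 667 nm emission intensity with spot signal to noise over triplicate slides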)). Details: EGFR binding, higher = more signal.
Epidermal growth factor receptor (Homo sapiens), sequence (P00533 whole entry, looked up): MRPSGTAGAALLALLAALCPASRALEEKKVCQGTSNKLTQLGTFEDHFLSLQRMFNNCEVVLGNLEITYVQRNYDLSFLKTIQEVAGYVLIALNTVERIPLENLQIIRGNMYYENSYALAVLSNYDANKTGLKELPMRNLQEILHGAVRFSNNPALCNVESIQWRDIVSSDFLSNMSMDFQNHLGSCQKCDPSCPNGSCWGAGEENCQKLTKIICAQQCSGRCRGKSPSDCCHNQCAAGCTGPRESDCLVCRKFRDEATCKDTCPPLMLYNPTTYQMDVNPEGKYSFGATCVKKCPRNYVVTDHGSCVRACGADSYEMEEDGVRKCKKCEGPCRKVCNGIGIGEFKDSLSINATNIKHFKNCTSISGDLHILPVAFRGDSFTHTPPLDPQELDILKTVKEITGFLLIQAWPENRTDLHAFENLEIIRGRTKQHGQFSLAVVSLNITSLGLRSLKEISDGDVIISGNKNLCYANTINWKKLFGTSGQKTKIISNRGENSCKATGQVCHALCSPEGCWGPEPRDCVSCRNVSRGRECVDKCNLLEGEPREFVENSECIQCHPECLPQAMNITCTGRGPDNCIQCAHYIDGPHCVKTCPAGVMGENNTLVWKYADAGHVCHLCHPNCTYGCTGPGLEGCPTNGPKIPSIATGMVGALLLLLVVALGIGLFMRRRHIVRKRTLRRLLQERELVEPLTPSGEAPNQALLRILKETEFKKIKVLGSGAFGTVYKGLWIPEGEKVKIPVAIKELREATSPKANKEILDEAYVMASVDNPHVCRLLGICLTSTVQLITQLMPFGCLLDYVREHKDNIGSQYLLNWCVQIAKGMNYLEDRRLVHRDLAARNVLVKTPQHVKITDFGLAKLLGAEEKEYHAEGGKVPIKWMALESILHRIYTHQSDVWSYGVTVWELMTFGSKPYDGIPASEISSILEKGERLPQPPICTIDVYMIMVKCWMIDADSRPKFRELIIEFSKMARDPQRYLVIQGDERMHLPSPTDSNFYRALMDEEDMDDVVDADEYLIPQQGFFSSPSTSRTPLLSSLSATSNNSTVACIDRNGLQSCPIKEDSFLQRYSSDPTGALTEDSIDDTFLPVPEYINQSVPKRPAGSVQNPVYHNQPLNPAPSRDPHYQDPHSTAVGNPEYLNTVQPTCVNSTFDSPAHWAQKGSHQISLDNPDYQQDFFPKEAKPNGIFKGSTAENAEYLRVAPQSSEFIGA
Work on CO[C@H]1COC(=O)CC=C[C@@H](C)COC(=O)[C@H]2CCCN2C(=O)CC=C[C@H]1C yielded a composite z-score of 1.29. CC(C)=CCCC(C)=CCON=C1[C@H]2CCn3c(=O)n(-c4ccccc4)c(=O)n3[C@H]2[C@H](O)[C@@H]2O[C@H]12 gave a composite z-score of 0.752. Compound COc1ccc(O[C@H]2C=C[C@@H](c3ccccc3)O[C@@H]2COC(=O)NCc2cccc3ccccc23)cc1 has a composite z-score of -0.168. Compound C#CCCCON=C1[C@H]2CCn3c(=O)n(Cc4cc5c(cc4Cl)OCO5)c(=O)n3[C@H]2[C@H](O)[C@@H]2O[C@H]12 has a composite z-score of 0.664. COC(=O)[C@@H]1CC[C@H](C)[C@@H](c2ccc(C)cc2)N1C(=O)c1ccc(C=NOC[C@@H](O)[C@H]2O[C@@H]3OC(C)(C)O[C@@H]3[C@H]2O)cc1 gave a composite z-score of 0.54. For CCOC(=O)[C@H](CC(C)C)NC(=O)CCC1CC(OC(=O)NCc2ccc3c(c2)OCO3)CC2(CCCC(COC(=O)NCCc3ccc(Cl)cc3)O2)O1 (stereo partly specified), the composite z-score was 0.199. CCOC(=O)[C@H](Cc1ccccc1)NC(=O)CCC1CC(OC(=O)NCCc2ccc(F)cc2)CC2(CCCC(COC(=O)NCCOc3ccccc3)O2)O1 (stereo partly specified) showed a composite z-score of 0.597. With CC(C)=NOC(C)CN1CCCc2nc(C)c(C)cc21 (stereo unspecified) the composite z-score was 0.697. CCOC(=O)[C@H](Cc1ccccc1)NC(=O)CCC1CC(OC(=O)NCc2ccc3c(c2)OCO3)CC2(CCCC(COC(=O)NCCOC)O2)O1 (stereo partly specified) showed a composite z-score of 0.584. In the case of CC(CCC(=O)OC[C@H]1O[C@H](C#Cc2ccccc2)C=C[C@@H]1Oc1ccc(C)cc1)=NO[C@H](C)c1cn([C@@H]2COC[C@H]2O)nn1, the composite z-score is reported as 0.238. With CCN1C(C)=C(C(=O)OC)[C@@H](c2ccccc2)N2C(=O)[C@](O)(C(=O)OC)CC(C(C)=O)=C12 the composite z-score was 0.633. In the case of CCOC(=O)CCN1C(=O)[C@H]2[C@H]3[C@H](O)[C@H](O)CC(=NO[C@@H]4O[C@H](CO)[C@@H](O)[C@H](O)[C@H]4O)[C@H]3CC[C@H]2C1=O, the composite z-score is reported as 0.563. Compound CCC1=NOC(CCC2CC(OC(=O)NCc3cccc4c3OCO4)CC3(CCCC(COC(=O)NCCc4ccc(Cl)cc4)O3)O2)C1 (stereo unspecified) has a composite z-score of -0.0917. For CC(C)=CCCC(C)=CCON=C1C[C@@H](O)[C@@H](O)[C@@H]2[C@@H]3C(=O)N(C4CCCCC4)C(=O)[C@@H]3CC[C@H]12, the composite z-score was 0.513. With COC(=O)[C@@H]1CC[C@H](C)[C@@H](c2ccc(C)cc2)N1C(=O)c1ccc(C=NO[C@@H](C)c2cc(-c3c(C)cc(C)cc3C)no2)cc1 the composite z-score was 0.51. CCN1C(=O)[C@H]2[C@H]3[C@H](O)[C@H](O)CC(=NO[C@H](C)c4cn([C@@H]5COC[C@H]5O)nn4)[C@@H]3CC[C@H]2C1=O showed a composite z-score of 0.219. Work on CC(C)=NOC[C@@H](O)[C@H]1O[C@@H]2OC(C)(C)O[C@@H]2[C@H]1O yielded a composite z-score of 0.487. COc1ccc(COC(=O)NN=C2C[C@@H](O)[C@@H](O)[C@@H]3[C@@H]4C(=O)N(C[C@@H]5CCCO5)C(=O)[C@@H]4CC[C@@H]23)cc1 showed a composite z-score of -0.127. Compound COc1ccc(O[C@H]2C=C[C@@H](c3ccccc3)O[C@@H]2CON=C(C)CCN2CCCc3nc(C)c(C)cc32)cc1 has a composite z-score of 0.227. Compound CCc1cc2c(nc1CC)CCN(CCC(C)=NOCC[C@@H]1C=C[C@H](OC(C)=O)[C@@H](COC(C)=O)O1)C2 has a composite z-score of 0.789. CCOC(=O)[C@H](CC(C)C)NC(=O)CCC1CC(OC(=O)NCCc2ccc(F)cc2)CC2(CCCC(COC(=O)NCCCN3CCCC3=O)O2)O1 (stereo partly specified) gave a composite z-score of 0.261. COc1ccc(COC(=O)NN=C2C[C@@H](O)[C@@H](O)[C@@H]3[C@@H]4C(=O)N(Cc5ccc6c(c5)OCO6)C(=O)[C@@H]4CC[C@H]23)cc1 showed a composite z-score of -0.953. CC(CCN1CCCCc2nc(C)c(C)cc21)=NOC[C@@H](O)[C@H]1O[C@@H]2OC(C)(C)O[C@@H]2[C@H]1O showed a composite z-score of 0.774. With O=C1[C@H]2CCn3c(=O)n(-c4ccccc4)c(=O)n3[C@H]2[C@H](O)[C@@H]2O[C@H]12 the composite z-score was 0.299. For CC(C)=NO[C@H](C)c1cn([C@@H]2COC[C@H]2O)nn1, the composite z-score was 0.539. CC(CCN1CCc2nc(-c3ccccc3)c(-c3ccccc3)cc2C1)=NO[C@@H](C)c1cc(-c2c(C)cc(C)cc2C)no1 was tested, and the composite z-score was -0.345. CC(C)CN1CCc2nc(-c3ccccc3)c3c(c2C1)CO[C@@H](C)C3 was tested, and the composite z-score was 0.383. For CCOC(=O)CCN1C(=O)[C@H]2[C@H]3[C@H](O)[C@H](O)CC(=NOCC=C(C)CCC=C(C)C)[C@@H]3CC[C@H]2C1=O, the composite z-score was 1.17. CON=C[C@@H](OC)[C@H](C)C=CCC(=O)OC showed a composite z-score of 0.327. CCOC(=O)CCN1C(=O)[C@H]2[C@H]3[C@H](O)[C@H](O)CC(=NO[C@@H]4O[C@H](CO)[C@@H](O)[C@H](O)[C@H]4O)[C@@H]3CC[C@H]2C1=O showed a composite z-score of 1.05. CC(CCN1CCCc2nc(C)c(C)cc21)=NO[C@H](C)c1cn([C@@H]2COC[C@H]2O)nn1 was tested, and the composite z-score was 1.06. CC(C)(C)N1C(=O)[C@H]2[C@H]3[C@H](O)[C@H](O)CC(=NOC[C@@H](O)COCc4ccco4)[C@H]3CC[C@H]2C1=O showed a composite z-score of -0.284. For CCOC(=O)CCN1C(=O)[C@H]2[C@@H]3C(=CC[C@H]2C1=O)C(=O)[C@H]1O[C@H]1[C@H]3O, the composite z-score was -0.0633. Compound COc1ccc(COC(=O)NN=C2C[C@@H](O)[C@@H](O)[C@@H]3[C@@H]4C(=O)N(C[C@@H]5CCCO5)C(=O)[C@@H]4CC[C@H]23)cc1 has a composite z-score of -0.211. In the case of CCN1C(=O)[C@H]2[C@H]3[C@H](O)[C@H](O)CC(=NOCC(C)C)[C@H]3CC[C@H]2C1=O, the composite z-score is reported as 0.732. CC(C)=CCCC(C)=CCON=C1C[C@@H](O)[C@@H](O)[C@@H]2[C@@H]3C(=O)N(Cc4ccc5c(c4)OCO5)C(=O)[C@@H]3CC[C@H]12 gave a composite z-score of 0.426.
